FLuc modulator – inhibits or activates purified firefly luciferase, miR-21 counter-screen; purified FLuc, Km substrates, luminescence inhibition; Potency, µM (doses to about 57.5 µM), without a hit: top-dose activity change, negative = inhibition, most hits filed as inhibitors; actives 6.9% (n = 360,000); AID 588342;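 note: plate controls were vehicle for no effect and reference inhibitor for full effect; nearly all actives have a fitted effect of over 55% in size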
Target sequence (P08659 whole entry, looked up): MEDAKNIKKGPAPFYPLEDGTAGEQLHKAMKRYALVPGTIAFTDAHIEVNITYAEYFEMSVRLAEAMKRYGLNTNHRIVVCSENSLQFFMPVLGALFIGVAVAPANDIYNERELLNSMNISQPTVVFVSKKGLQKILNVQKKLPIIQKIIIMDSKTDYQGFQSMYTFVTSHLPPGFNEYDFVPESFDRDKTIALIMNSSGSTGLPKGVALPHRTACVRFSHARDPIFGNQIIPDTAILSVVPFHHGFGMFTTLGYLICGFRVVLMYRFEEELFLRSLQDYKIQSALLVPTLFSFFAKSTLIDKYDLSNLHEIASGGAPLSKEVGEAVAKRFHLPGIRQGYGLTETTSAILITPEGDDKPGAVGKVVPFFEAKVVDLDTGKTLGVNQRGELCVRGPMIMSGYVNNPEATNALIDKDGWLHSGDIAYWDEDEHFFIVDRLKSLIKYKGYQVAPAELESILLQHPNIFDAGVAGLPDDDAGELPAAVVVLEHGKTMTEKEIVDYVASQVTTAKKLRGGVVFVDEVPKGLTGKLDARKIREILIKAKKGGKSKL
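Biochemical qHTS of compounds, final roughly 60 µM downward over six points, against 10 nM purified firefly luciferase using Km concentrations of substrates (10 uM D-luciferin, 10 uM ATP) in Tris acetate pH 7.5 buffer; luminescence output.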
Rab9 prom act – activates the Rab9 promoter; Huh7 Rab9 promoter-luciferase reporter, luminescence, 24 h; Potency, µM (highest dose often 9.22 µM), inactives show at the highest dose activation, negative = inhibition, hits mostly activators; actives 2.8% (n = 320,000); AID 485297; note: % of control where 0% means no effect; nearly all actives have a fitted effect of over 60% in size
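Quantitative HTS format; Huh7 Rab9-luciferase reporter cells (1500/well) receive compound 2 h post-plating, incubate 24 h at 37 °C, then get luciferase reagent for 10 min before luminescence reading.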
NPC1 promoter act – activates the NPC1 promoter; Potency, µM (titrated, usually from 9.22 µM), for the others: top-dose activation, actives largely listed as activators; AID 485313; actives 2.4% (n = 320,000); Huh7 NPC1 promoter luciferase reporter, 24 h; note: % of control where 0% means no effect; nearly all actives have a fitted effect of over 60% in size
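Cells: Huh7 expressing luciferase under the NPC1 promoter, 1500/well. Seeded 2 h, compound added, incubated 24 h at 37 °C. Luciferase reagent, 10 min ambient, then luminescence.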
SMN2 splice enh – enhancers of SMN2 splice variant expression. HEK293 SMN2-luciferase splicing reporter, luminescence, 30-36 h. Potency, µM (titrated, usually from 46.1 µM), inactives show at the highest dose activity change, positive = activation, actives largely listed as activators. actives 2.8% (n = 210,000). AID 1458; note: % of control where 0% means no effect; nearly all actives have a fitted effect of over 55% in size
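HEK293 cells carry an SMN2 […]–luciferase reporter in which exon 7 inclusion puts luciferase in frame. Cells were plated 10-12 h before compound addition, then incubated 30-36 h at 37C. ONE-Glo luminescence was read; sodium butyrate at 4.5 mM final served as control.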
ELG1 genotox – genotoxicity induction in ELG1-luciferase HEK293T cells; HEK293T ELG1-luciferase reporter, luminescence, 16 h; Potency, µM (titrated, usually from 46 µM), for the others: top-dose activity change, positive = activation, most hits filed as activators; actives 1.3% (n = 330,000); note: % of control where 0% means no effect; nearly all actives have a fitted effect of over 60% in size
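HEK293T cells expressing luciferase-tagged ELG1 were exposed to compound or DMSO vehicle for 16 hr at 37 °C and 5% CO2. Luciferase activity was then measured with ONE-Glo after 30 min at room temperature.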
Luc counter – blocks Kinase-Glo luciferase, a counter-screen artifact. Q27757. Kinase-Glo luciferase, ATP luminescence, 8 min. Potency, µM (top dose mostly 38.3 µM), for the others: at the highest dose activity change, negative = inhibition, most hits filed as inhibitors. actives 0.28% (n = 200,000). AID 1379; note: % is set by controls: 0 for no effect and ±100 for the full control effect; nearly all actives have a fitted effect of over 60% in size
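Recombinant Kinase-Glo luciferase, 10 uM ATP (linear range), luciferin; imidazole pH 7.2 / KCl / MgCl2 / Tween / BSA buffer; 8 min RT; luminescence.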
Starred values were filed as active, the others as inactive; ? = inconclusive; . = not tested or not shown. Shown are actives, neighbours in structure and some others; about 7.3% of the full set was active somewhere. Calls come from the whole dose curve; as a rule, active = well fitted curve in the direction sought with a large enough effect; inconclusive = small, poorly fitted or top-dose-only effect, or another doubt; inactive = no such curve, though single readings can be large; an effect the other way counts as inactive or inconclusive. Potency is the fitted concentration of half-maximal effect.

SMILES	FLuc modulator	Rab9 prom act	NPC1 promoter act	SMN2 splice enh	ELG1 genotox	Luc counter
O=C(Nc1ccc(C(F)(F)F)cc1)c1ccc2ncsc2c1	13.5µM*	3.55µM*	3.55µM*	.	?	.
c1ccc2[nH]c(SCC3CCCCO3)nc2c1 (stereo unspecified)	19µM*	1.41µM*	1.78µM*	188.4%	?	?
CC(=O)NC(=S)Nc1ccc(NC(=S)NC(=O)c2cccs2)cc1	2.5%	-4.9%	-1.5%	.	-9.3%	.
O=C(Nc1ccccc1)c1ccc(S(=O)(=O)Nc2cccc(O)c2)cc1	0.1%	-3.6%	-0.5%	.	-8.6%	.
COc1ccc(CNc2ccc([N+](=O)[O-])cn2)cc1	10.7µM*	3.98µM*	3.16µM*	.	?	.
Cc1nn(CC(=O)Nc2ccc3c(c2)nc(CCN2CCCCC2)n3C)c(=O)c2ccccc12	-0.4%	4.1%	-1.3%	19.1%	-2.8%	-4.1%
N#Cc1ccc(CO/N=C/c2ccccc2)cc1	23.9µM*	?	?	?	?	-2.6%
CC(C)(C)C(=O)Cn1ncc(N2CCCC2)c(Br)c1=O	?	3.98µM*	?	23.6%	?	3.6%
CCC(=O)Nc1cccc(NC(=S)NC(=O)c2cc3ccccc3o2)c1	0.601µM*	1.12µM*	1.12µM*	2.82µM*	23.1µM*	-5.9%
Cc1ccc(OCCSc2ncnc3nc[nH]c23)cc1	13.5µM*	2.51µM*	?	10.8%	9.2µM*	-1.2%
CC(Sc1nc(=O)cc(N)n1CCc1ccccc1)C(=O)Nc1cccc(Cl)c1 (stereo unspecified)	-2.0%	.	.	9.4%	.	.
COc1ccc(OCCNC(=O)c2ccccc2Cl)cc1	-6.4%	-2.0%	-0.2%	.	4.0%	.
C[C@@H]1C[C@H]2[C@@H]3C[C@H](F)C4=CC(=O)C=C[C@]4(C)[C@@]3(F)[C@@H](O)C[C@]2(C)[C@@]1(O)C(=O)COC(=O)C(C)(C)C	1.6%	-0.5%	-5.1%	-4.9%	-0.8%	3.6%
CCOC(=O)c1c(C)n(-c2ccccc2)c2ccc(OC(=O)c3ccccc3)cc12	-8.5%	.	.	-33.4%	.	.
O=[N+]([O-])c1ccccc1-c1cc(-c2ccccc2O)n[nH]1	8.49µM*	?	14.1%	3.55µM*	?	-3.7%
O=C(Nc1ccc2c(c1)CCC2)c1ccccc1Br	4.78µM*	1.58µM*	1.58µM*	.	2.31µM*	-6.2%
COc1ccc(N=C2SCC(=O)N2Cc2ccccc2)cc1	-10.4%	-0.9%	-2.0%	-13.3%	9.0%	-0.9%
COc1cc(OC)cc(-c2nc(SCC(=O)Nc3ccccc3F)n[nH]2)c1	0.9%	-0.1%	-0.2%	.	2.3%	.
CCN1CCC(N2CCN(c3ccc(F)cc3)CC2)CC1	5.8%	-4.9%	-2.1%	.	-2.0%	.
COc1ccc(C(c2nnnn2C2CCCC2)N2CCN(C(=O)c3ccco3)CC2)cc1OC (stereo unspecified)	2.3%	3.7%	1.9%	.	2.7%	.
Nc1cccc(-c2cc3ccccc3oc2=O)c1	19µM*	-1.2%	15.3%	21.7%	?	-2.9%
COc1nc(C)ccc1-c1noc(-c2cccs2)n1	1.51µM*	0.501µM*	0.562µM*	.	?	.
O=C(N/N=C/c1cccs1)c1ccc2ccccc2c1	10.7µM*	?	0.6%	.	16.0%	.
CC(C)=CC(=O)Nc1nnc(C(C)C)s1	12µM*	2.51µM*	3.16µM*	11.2µM*	?	3.9%
Cc1csc(NC(=O)CSc2nc3sc(C)c(C)c3c(=O)[nH]2)n1	0.2%	3.0%	-0.2%	13.2%	11.5%	1.2%
SMILES	FLuc modulator	Rab9 prom act	NPC1 promoter act	SMN2 splice enh	ELG1 genotox	Luc counter
Cc1nn(-c2ccccc2)c(C)c1/C=N/NC(=O)c1cnccn1	?	9.1%	11.6%	.	7.0%	.
Fc1cccc(-c2cc3nc4c(c(N5CCC6(CC5)OCCO6)n3n2)CCCC4)c1	15.1µM*	-0.2%	-1.4%	10.7%	?	1.3%
COc1cccc(C(=O)Nc2nc(-c3ccc4c(c3)OCO4)cs2)c1	16.9µM*	-3.5%	4.5%	-17.9%	14.5%	2.6%
c1ccc(CSc2ccc(-c3ccc4c(c3)OCO4)nn2)cc1	2.69µM*	3.16µM*	3.55µM*	17.8µM*	?	-1.2%
Nc1nc(SCC(=O)NCCOCCO)nc2sc3c(c12)CCCC3	26.9µM*	0.0%	-1.9%	.	4.7%	-1.6%
CC(C)(C)NC(=O)c1cccc(NC(=O)CSc2ccccc2)c1	15.1µM*	3.4%	1.3%	-2.8%	-3.5%	-5.6%
COc1cccc(C2CC(=O)Nc3cc4c(cc32)OCCO4)c1OC(C)C (stereo unspecified)	6.5%	-0.5%	2.2%	8.3%	-0.7%	4.1%
CCOC(=O)Cn1nnc(-c2cccc(OC)c2)n1	10.7µM*	5.3%	-1.4%	-5.9%	5.9%	-0.5%
CCC(C)(C)NC(=O)CN(Cc1ccc2c(c1)OCO2)C(=O)CCC(=O)Nc1cc(C)ccn1	1.6%	5.3%	-1.1%	.	2.6%	.
Cc1csc(NC(=O)c2ccc(C)c([N+](=O)[O-])c2)n1	1.07µM*	1.12µM*	2µM*	3.55µM*	?	-28.2%
Cc1ccc(-n2ncc3c(NC4CCCCC4)ncnc32)cc1C	0.601µM*	.	.	.	.	.
COc1cccc(-c2csc(NC(=O)Nc3ccccc3)n2)c1	13.5µM*	-4.6%	-2.0%	.	-17.0%	.
O=C(CN1C(=O)S/C(=C/C=C/c2ccccc2)C1=O)Nc1ccc(C(=O)O)cc1	4.78µM*	-6.7%	-5.3%	11.1%	8.8%	-0.5%
CO/N=C/CC(=O)c1ccc(-c2ccccc2)cc1	?	12.4%	-4.2%	12.1%	10.9%	-2.6%
Cc1ccccc1C(=O)Nc1ccc2c(c1)C(=O)NC2=O	-1.6%	0.2%	-0.2%	.	3.6%	.
COc1ccc(OC)c(N/C=C/C(=O)c2ccc(OC)c(OC)c2)c1	19µM*	4.1%	2.3%	.	?	.
Cc1ccc(C)c(-c2ccc(=O)n(Cc3ccc(F)cc3Cl)n2)c1	4.5%	-0.1%	0.1%	-10.1%	-2.1%	.

Screening results (PubChem)
